NS1 function inh: blocks influenza NS1 protein function; Potency, µM (top dose mostly 46.1 µM), for inactives: top-dose activity, positive = more growth; 270,000 tested, 0.4% active; AID 2326; note: potency is the fitted concentration of half-maximal effect; actives are rising curves; nearly all actives have a fitted effect of over 50% in size
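Compounds were scored for reversing the slow growth caused by influenza A NS1 in S. cerevisiae, measured by optical density at 600 nm. Assay medium contained 2% galactose at pH 6.0; NS1-free yeast of the same strain were the positive control.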
CHX counter: counter-screen hit for Shiga toxin inhibitors, cycloheximide | cell reporter, cycloheximide protein synthesis inhibition counterscreen | max response, % | 300,000 tested, 12% active; in the data active = max response mostly above about 13%, no sharp cut-off; inactive = mostly below about 14%; note: read at 38.3 µM for the half of the compounds with a filed dose; 0% is about no effect
SARS PLP yeast: SARS-CoV PLP inhibition in yeast; Potency, µM (doses to about 32.9 µM), without a hit: at the top dose activity, positive = growth rescue, usual class: activators; S. cerevisiae expressing SARS-CoV PLpro, growth rescue; 330,000 tested, 0.19% active; AID 485353; note: potency is the fitted concentration of half-maximal effect; 0% is about no effect; nearly all actives have a fitted effect of over 55% in size
Shiga inhibitor: blocks Shiga toxin action in Vero cells. 290,000 tested, 9.2% active. Vero cells, Shiga toxin protein synthesis inhibition reporter. AID 2315. inhibition, % at 38.7 µM; in the data active = inhibition mostly above about 28%, no sharp cut-off; inactive = mostly below about 43%; note: 0% is about no effect
Numbers without * were called inactive; ? = inconclusive; · = not tested or not shown. An excerpt weighted towards active compounds, which were near 12% of everything screened. Unless noted, calls come from the whole dose curve.

SMILES | NS1 function inh | CHX counter | SARS PLP yeast | Shiga inhibitor
Fc1ccc2nc(N3CCOCC3)sc2c1 | · | 34.6* | -2.3% | 107.5*
COc1ccc(C(=O)Nn2cnc3scc(-c4cccs4)c3c2=O)c(O)c1 | -55.3% | 30.8* | -5.4% | 116.3*
CCOC(CNC(=O)CN1C(=O)COc2ccc(S(=O)(=O)N3CCCC3)cc21)OCC | 2.3% | -2.4 | -1.9% | 20.2
COC(=O)CCCC(=O)O | 2.8% | · | · | ·
Cc1sc(=NC(=O)c2ccco2)n(C)c1-c1ccccc1 | -75.2% | 40.1* | -25.9% | 52.3*
O=C(/C=C/c1ccc(Cl)cc1)NC1CC2CCC1C2 (centres undefined) | -47.3% | 25.7* | -3.3% | 128.8*
CC(C)(C)c1ccc(NC(=O)CCNC(=O)c2ccco2)cc1 | -9.2% | 18.6* | -3.5% | 33.5
CC/C(=N\N1CCCCCC1)c1c(O)n(-c2ccc(C)cc2)c(=O)[nH]c1=O | 2.5% | 18.5* | -14.4% | -4.6
O=C(CCOc1ccccc1)N1CCN(c2ccc(O)cc2)CC1 | 1.3% | 46.7* | -0.8% | 62.9*
Cc1c(Cl)cccc1N1C(=O)CC(NNC(=O)c2cccs2)C1=O (centres undefined) | · | 20.2* | 0.2% | 18.4
COC(=O)c1ccccc1NC1CC(=O)N(c2c(C)cccc2C)C1=O (centres undefined) | 10.7% | 7.6 | -29.2% | -16.4
CCOc1ccc(CCNC(=O)c2ccc(S(=O)(=O)N3CCCC3)cc2)cc1OCC | · | · | -1.3% | ·
CC1(C(=O)NNC(=O)C2CCCCC2)CC1(Cl)Cl (centres undefined) | 2.5% | -2.4 | -0.6% | 9.6
Cc1ccc(C(=O)CSc2nc(N)cc(=O)[nH]2)cc1C | ? | -2.3 | -3.7% | 14.3
CN1c2ccccc2C(=O)/C(=C\Nc2ccc(F)cc2)S1(=O)=O | 0.3% | 1.2 | -0.8% | -3.7
COc1ccc(CCNC(=O)c2cnc(C)cn2)cc1 | 3.9% | 14.4 | 12.4% | 18.3
O=C(C1CCN(Cc2nc(-c3ccc(Cl)cc3)no2)CC1)N1CCOCC1 | -1.5% | -0.4 | 3.2% | 93.3
Cc1ccc(SCC(=O)NC(=O)NCc2ccco2)cc1C | -22.7% | -5.0 | -7.3% | -13.4
CN1CCC[C@H]1c1cccnc1 | 3.1% | · | · | ·
COc1cc2c(cc1OC)CN(C(=O)COc1ccc(C)c(C)c1)CC2 | -10.9% | -2.3 | -4.7% | -2.7
O=C1NC(=O)N(c2ccccc2)C(=O)/C1=C/C=C/c1ccco1 | 2.8% | 36.1* | -1.1% | 57.2*
CN1CCN(S(=O)(=O)c2ccc(NC(=O)Nc3cccc(Cl)c3)cc2)CC1 | -17.0% | 15.6* | 3.5% | 11.0
Cc1ccc(N/C(=C\C(=O)c2ccccc2)C(=O)O)cc1 | 3.2% | 46.5* | -1.6% | 100.1*
O=C(CCNC(=O)c1ccc(Br)cc1)NC1CCCCCC1 | · | · | 1.3% | ·
Clc1ccc2oc(-c3ccccn3)nc2c1 | -5.1% | 43.6* | -5.1% | 117.6*
SMILES | NS1 function inh | CHX counter | SARS PLP yeast | Shiga inhibitor
Cc1ccc(NC(=O)CCCNC(=O)c2ccc(Cl)cc2)nc1 | 0.0% | 29.3* | 3.6% | 62.6*
Cc1nc(-c2nnc(-c3ccccc3)o2)c(C(F)(F)F)o1 | -7.9% | 27.7* | -0.2% | 48.5*
COC(=O)/C(=N\Nc1ccc(Cl)cc1)Sc1nnc(-c2ccc(OC)cc2)n1C | 4.1% | -2.3 | 14.9% | -10.7
C=CC[C@H](CC(=O)NCCO)C(=O)N[C@H](COC(=O)[C@@H](CC=C)Cc1ccc(F)cc1)C(C)(C)C | · | · | 9.6% | ·
CC(C)c1ccc(/C=C(\NC(=O)c2ccccc2)C(=O)NCCCN2CCOCC2)cc1 | 1.7% | -0.8 | 1.8% | -7.7
Cc1cc(C)c2nc(SC(C)C#N)cc(C)c2c1 (centres undefined) | -5.2% | 0.5 | 4.9% | -4.0
O=C(Nc1ccc2[nH]ncc2c1)c1ccccc1Cl | -1.8% | 16.1* | -1.6% | 21.8
O=C(c1ccccc1)c1ccc2cc(O)ccc2c1 | -61.5% | 35.1* | -7.0% | 72.3*
CN(C)C(=O)Oc1ccc(Cl)c2ccccc12 | -33.2% | 5.0 | -15.0% | 15.2
O=C(Nc1ccc(Cl)c(Cl)c1)OCc1cccnc1 | -69.4% | 20.1* | -32.7% | 41.9*
CN(C)S(=O)(=O)Oc1ccc(Cl)cc1C(=O)Nc1ccc(F)cc1F | 11.1% | 11.6 | -0.9% | 12.1
CCOC(=O)N1CCN(CC(=O)Nc2nc3ccc(OC)cc3s2)CC1 | -17.7% | 24.8* | 2.4% | 44.7*
O=C1c2ccccc2S(=O)(=O)N1CCS(=O)(=O)c1ccc(F)cc1 | 5.1% | 6.9 | 0.4% | 10.1
c1ccc(-c2nc(-c3ccc(-c4ccon4)s3)no2)cc1 | 0.4% | 33.6* | 1.3% | 61.3*
Fc1cccc(Cl)c1CSc1nnc2ccccn12 | · | 42.3* | 1.9% | 91.0*

Screening results: PubChem, National Center for Advancing Translational Sciences (NCATS)
